Reference: PubChem BioAssay (Tox21)
Results filed as inconclusive are left out. The source made the active and inactive calls. Unless noted, the call rests on the fitted dose curve; in most records, active means well fitted curve in the direction sought with a large enough effect in the repeat runs; inconclusive means weak or mixed curves; inactive means no such curve, though single readings can be large; an effect the other way counts as inactive or inconclusive.

Legend:
[1] = qHTS assay for small molecule agonists of the p53 signaling pathway (AID 651631; calls by dose curve; further: nearly all actives have a fitted effect of over 15% in size)
In short: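 Read-out is beta-lactamase FRET fluorescence measured 2 h after substrate addition at room temperature, in HCT-116 cells with a p53 response element-driven reporter exposed to compounds for 16 h at 37 °C.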

[2] = qHTS assay for small molecules that induce genotoxicity in human embryonic kidney cells expressing luciferase-tagged ATAD5 (AID 651632); further: nearly all actives have a fitted effect of over 15% in size
In short: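 Concentration-response screen for ATAD5 upregulation in HEK293T luciferase reporter cells; 16 hr treatment at 37C, then luminescence after 30 min with Amplite at room temperature.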

[3] = qHTS assay for small molecule agonists of the p53 signaling pathway - cell viability (AID 651633; calls by dose curve;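 further: p53RE-bla HCT reporter cells with a stable beta-lactamase p53 reporter; series mostly up to about 83 µM; nearly all actives have a fitted effect of over 30% in size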)
In short: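 Viability counter-read: CellTiter-Glo luminescence (30 min, room temperature) in the same p53RE-bla plates. These plates had been exposed to compounds for 16 h at 37 C.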

[4] = qHTS assay for small molecule disruptors of the mitochondrial membrane potential - cell viability (AID 720634; calls by dose curve;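 further: human HepG2 liver cancer cells; series mostly up to about 83 µM; nearly all actives have a fitted effect of over 20% in size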)
In short: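 In this qHTS format, HepG2 cells plated overnight were pinned with compound, incubated 1 hr, and assayed for ATP luminescence with CellTiter-Glo after m-MPI dye addition.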

[5] = qHTS assay for small molecule disruptors of the mitochondrial membrane potential (AID 720635)
In short: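 Mitochondrial membrane potential tracked with Mito-MPS dye, red aggregates (ex 540/em 590 nm) against green monomers (ex 490/em 535 nm). Compound treatment 1 hr at 37C, dye 30 min in HepG2.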

[6] = qHTS assay to test for compound auto fluorescence at 535 nm (green) in HepG2 cells (AID 720675)
[7] = qHTS assay to test for compound auto fluorescence at 460 nm (blue) in HEK293 cells (AID 720678)
In short: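 Cells were seeded and left to adhere for 4-5 hr at 37C. Compounds were then pin-transferred. After an overnight incubation at 37C under 5% CO2, intrinsic fluorescence at 405/460 nm was measured and referenced to triamterene.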

[8] = qHTS assay to test for compound auto fluorescence at 590 nm (red) in HEK293 cells (AID 720679)
In short: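 Each well held 2,000 HEK293 cells in medium containing 10% dialyzed FBS. Following 4-5 hr attachment at 37C, 23 nL test compound or DMSO was added; plates sat overnight, and red fluorescence (540/590nm) was recorded.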

[9] = qHTS assay to test for compound auto fluorescence at 535 nm (green) in HEK293 cells (AID 720680)
[10] = qHTS assay to test for compound auto fluorescence at 460 nm (blue) in HEK293 cell free culture (AID 720681)
In short: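 Blue fluorescence (Ex 405/Em 460 nm, triamterene-equivalent) was read immediately after pin transfer of compound or DMSO into medium (DMEM, 10% FBS) without cells.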

[11] = qHTS assay to test for compound auto fluorescence at 535 nm (green) in HEK293 cell free culture (AID 720682)
In short: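 Fluorescein serves as the green reference fluorophore; each compound's intrinsic emission at 535 nm (excitation 485 nm) is reported as an equivalent amount of that dye, measured in serum-containing DMEM without cells.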

[12] = qHTS assay to test for compound auto fluorescence at 590 nm (red) in HepG2 cell free culture (AID 720684)
In short: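 Cell-free; medium MEM + 10% FBS; compound or DMSO added by pintool; read Ex 540/Em 590 nm; Rose Bengal sodium as red reference fluorophore.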

[13] = qHTS assay to test for compound auto fluorescence at 460 nm (blue) in HepG2 cell free culture (AID 720685)
In short: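 Cell-free plates of MEM plus 10% FBS received 23 nL compound or DMSO vehicle; blue-channel (405/460 nm) intensity scored against triamterene as reference fluorophore.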

[14] = qHTS assay to test for compound auto fluorescence at 535 nm (green) in HepG2 cell free culture (AID 720686)
[15] = qHTS assay to test for compound auto fluorescence at 460 nm (blue) in HepG2 cells (AID 720687)
In short: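 Blue-channel autofluorescence (Ex/Em 405/460 nm, triamterene-equivalent) was measured after 1 hr compound exposure at 37 C, 5% CO2. Cells were HepG2, plated overnight at 37 C in MEM plus 10% FBS.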

[16] = qHTS assay to test for compound auto fluorescence at 590 nm (red) in HepG2 cells (AID 720674)
In short: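 1 hr compound incubation on HepG2 cells, 37 C, 5% CO2; plate read ex 540 nm / em 590 nm; intensities reported as Rose Bengal sodium equivalents.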

[17] = target: Glucocorticoid receptor (Homo sapiens) (UniProt P04150); assay: qHTS assay to identify small molecule agonists of the glucocorticoid receptor (GR) signaling pathway (AID 720691; active means well fitted activation curve with a large enough effect in the signal ratio in the repeat runs, not every such curve was filed as active; the % refers to the signal ratio)
In short: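 Measures GR pathway activation through a GRE-beta-lactamase reporter stably integrated in HeLa cells, with 18 h compound treatment at 37 C and fluorescence detection using a FRET substrate.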

[18] = target: Glucocorticoid receptor (Homo sapiens) (UniProt P04150); assay: qHTS assay to identify small molecule antagonists of the glucocorticoid receptor (GR) signaling pathway (AID 720692; active means well fitted inhibition curve with a large enough effect in the signal ratio in the repeat runs, not every such curve was filed as active; the % refers to the signal ratio)
In short: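 Tox21 10K library screened in concentration-response for blockade of dexamethasone (5 nM final)-induced GRE-bla reporter activity in HeLa cells; 18 h treatment, fluorescence read.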

[19] = qHTS assay for small molecules that induce genotoxicity in human embryonic kidney cells expressing luciferase-tagged ATAD5 - cell viability (AID 651634; calls by dose curve; further: nearly all actives have a fitted effect of over 25% in size)
In short: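 15.5 hr compound or vehicle exposure of HEK293T cells expressing luciferase-tagged ATAD5 at 37C; live-cell protease activity is read by fluorescence after 30 min of CellTiter-Fluor.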

[20] = qHTS assay to test for compound auto fluorescence at 590 nm (red) in HEK293 cell free culture (AID 720683)
In short: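 Red-channel autofluorescence of compounds in culture medium (DMEM, 10% FBS), no cells, measured at 540/590 nm. Rose Bengal sodium is the reference fluorophore for equivalence.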

Measured: Potency

Glucocorticoid receptor (Homo sapiens), sequence (P04150 whole entry, looked up): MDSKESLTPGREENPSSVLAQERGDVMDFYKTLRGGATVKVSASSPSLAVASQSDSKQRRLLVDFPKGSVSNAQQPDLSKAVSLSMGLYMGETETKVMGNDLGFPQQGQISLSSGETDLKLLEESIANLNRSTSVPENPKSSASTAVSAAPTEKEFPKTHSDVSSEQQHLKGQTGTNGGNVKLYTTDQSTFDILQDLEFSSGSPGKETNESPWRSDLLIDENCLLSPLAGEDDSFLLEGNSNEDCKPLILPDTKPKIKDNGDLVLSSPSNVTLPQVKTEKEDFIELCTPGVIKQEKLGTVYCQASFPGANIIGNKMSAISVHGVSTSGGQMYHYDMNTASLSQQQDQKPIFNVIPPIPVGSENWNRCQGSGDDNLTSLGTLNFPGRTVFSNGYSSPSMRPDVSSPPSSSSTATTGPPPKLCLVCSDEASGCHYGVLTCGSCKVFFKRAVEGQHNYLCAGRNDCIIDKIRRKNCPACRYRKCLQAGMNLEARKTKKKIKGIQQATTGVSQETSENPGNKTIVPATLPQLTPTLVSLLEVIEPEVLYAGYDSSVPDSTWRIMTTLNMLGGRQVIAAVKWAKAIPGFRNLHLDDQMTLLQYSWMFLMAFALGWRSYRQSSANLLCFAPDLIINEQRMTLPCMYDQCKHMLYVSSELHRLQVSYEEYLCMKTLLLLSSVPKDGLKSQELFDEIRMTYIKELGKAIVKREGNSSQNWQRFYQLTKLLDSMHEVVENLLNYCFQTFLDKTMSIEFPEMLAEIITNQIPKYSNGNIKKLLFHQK

NC(=O)c1cn(Cc2c(F)cccc2F)nn1
not listed: [16] | [17] | [18] | [19] | [20]
inactive: all other assays above

CC(=O)Nc1ccc(S(N)(=O)=O)cc1
not listed: [5] | [9] | [12] | [19] | [20]
inactive: all other assays above

Cc1c(O)cccc1O
not listed: [1] | [9] | [10] | [16] | [17] | [18]
inactive: all other assays above

Nc1c2c(nc3ccccc13)CCCC2O (centres undefined)
not listed: [9] | [19]
inactive: all other assays above

COc1ccc2c(c1)c(CC(=O)OCC(=O)O)c(C)n2C(=O)c1ccc(Cl)cc1
not listed: [5] | [11] | [12] | [18] | [19]
inactive: all other assays above

CCOC(=O)Nc1ccc(NCc2ccc(F)cc2)nc1N
not listed: [1] | [7] | [8] | [9] | [10] | [13] | [15]
inactive: all other assays above

NC(=O)Nc1ccccc1
not listed: [9] | [15] | [18] | [19]
inactive: all other assays above

c1cnc(N2CCN(Cc3ccc4c(c3)OCO4)CC2)nc1
not listed: [1] | [16]
inactive: all other assays above

C[C@](N)(Cc1ccc(O)cc1)C(=O)O
not listed: [8] | [11] | [18] | [19]
inactive: all other assays above

CCN(Cc1ccncc1)C(=O)C(CO)c1ccccc1 (centres undefined)
not listed: [2] | [18]
inactive: all other assays above

COC(=O)NN
not listed: [5] | [14] | [16] | [19]
inactive: all other assays above

COc1ccc(CCN(C)CCCC(C#N)(c2cc(OC)c(OC)c(OC)c2)C(C)C)cc1OC (centres undefined)
not listed: [5] | [19]
inactive: all other assays above

Nc1ccc(S(=O)(=O)Nc2ccnn2-c2ccccc2)cc1
not listed: [5] | [12] | [19]
inactive: all other assays above
